Shown are actives, neighbours in structure and some others; about 19% of the full set was active somewhere.
Shiga toxin inh = A qHTS for Small Molecule Inhibitors of Shiga Toxin. Vero cells, Shiga toxin protein synthesis inhibition reporter. inhibition, % at 38.7 µM. 290,000 tested, 9.2% active; in the data active = inhibition mostly above about 28%, no sharp cut-off; inactive = mostly below about 43%
Pf growth 48h = Primary qHTS for delayed death inhibitors of the malarial parasite plastid, 48 hour incubation; AID 504832, 2011; Potency, µM (highest dose often 28.7 µM), hits mostly inhibitors; P. falciparum luciferase growth in erythrocytes, 48 h; 310,000 tested, 5.9% active
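Parasite viability was followed by luminescence of a genomically integrated firefly luciferase. Cultures held 0.1% parasitemia at 2% hematocrit (final), incubated under 5% CO2 at 37 C.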
AMA1-RON2 inh = qHTS for Inhibitors of AMA1-RON; Towards Development of Antimalarial Drug Lead: Primary Screen; Potency, µM (highest dose often 58.2 µM), most hits filed as inhibitors; AlphaScreen AMA1-biotinylated RON2 peptide binding; 360,000 tested, 0.2% active; AID 720542, 2013; also: nearly all actives have a fitted effect of over 45% in size
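AMA1 (3D7) with his tag at 25 nM final met compounds first, then biotinylated RON2 peptide at 25 nM; detection used donor plus acceptor beads, 10 µg/mL apiece, read by AlphaScreen after 30 min at room temperature.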
Pf growth 96h = Primary qHTS for delayed death inhibitors of the malarial parasite plastid, 96 hour incubation. P. falciparum luciferase reporter growth, 96 h. Potency, µM (titrated, usually from 28.7 µM), usual class: inhibitors. 320,000 tested, 6.9% active
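P. falciparum expressing integrated firefly luciferase, in erythrocytes at 2% hematocrit, 0.05% parasitemia, incubated with compounds 96 h at 37 C, 5% CO2. Growth inhibition read as loss of luminescence; two-generation exposure targets delayed-death apicoplast inhibitors.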
CHX counter = Cycloheximide Counterscreen for Small Molecule Inhibitors of Shiga Toxin; cell reporter, cycloheximide protein synthesis inhibition counterscreen; max response, %; 300,000 tested, 12% active; AID 2314, 2010; in the data active = max response mostly above about 13%, no sharp cut-off; inactive = mostly below about 14%; also: read at 38.3 µM for the half of the compounds with a filed dose
SARS PLpro yeast = qHTS of Yeast-based Assay for SARS-CoV PLP | Potency, µM (series often up to 32.9 µM), hits mostly activators | 330,000 tested, 0.19% active | S. cerevisiae expressing SARS-CoV PLpro, growth rescue; calls by dose curve; also: nearly all actives have a fitted effect of over 55% in size
Large screens that a line does not name were inactive. Unless noted, calls follow the shape of the dose curve; as a rule, active = well fitted curve in the direction sought with a large enough effect; inconclusive = small, poorly fitted or top-dose-only effect, or another doubt; inactive = no such curve, though single readings can be large; an effect the other way counts as inactive or inconclusive.

COC(=O)c1cc2c(-c3ccccc3)cc3ccccn3c-2c1C(=O)OC	AMA1-RON2 inh 17.8µM, Pf growth 96h 3.7µM (no result: Pf growth 48h)
O=C(NCC1CCCO1)c1cc2ccccc2nc1Cl (configuration not stated)	Shiga toxin inh 76, CHX counter 28
COCCNC(=O)C1CCC(CNS(=O)(=O)c2ccc3c(c2)CC(C)N3C(=O)C2CC2)CC1 (configuration not stated)	Pf growth 96h 12µM
CCOc1ccc(CCNC(=O)c2cccc(S(=O)(=O)N3CC(C)OC(C)C3)c2)cc1OCC (configuration not stated)	Pf growth 48h 9.28µM, Pf growth 96h 10.4µM (no result: Shiga toxin inh, CHX counter)
C/C(=N\NC(=O)c1cccc2ccccc12)c1ccccn1	Pf growth 48h inconclusive, Pf growth 96h 2.1µM
Cc1cccc(S(=O)(=O)NC(=O)C2(C)CCN2C(=O)Cc2ccc(-c3ccccc3)cc2)c1 (configuration not stated)	none (no result: Shiga toxin inh, Pf growth 48h, Pf growth 96h, CHX counter, SARS PLpro yeast)
COc1ccc(CN(Cc2cc3cc4c(cc3[nH]c2=O)OCO4)C(=O)NC2CCCCC2)cc1	Pf growth 48h 4.7µM
CC(C)c1cccc(C(C)C)c1OCCCCCN1CCOCC1	none (no result: Shiga toxin inh, Pf growth 48h, Pf growth 96h, CHX counter, SARS PLpro yeast)
COc1ccc(C(=O)N/N=C(\CCC(=O)O)c2ccc(C(C)(C)C)cc2)cc1OC	none
COc1cc(NC(=S)N2CCN(c3ccccn3)CC2)c(OC)cc1Cl	Pf growth 48h inconclusive
COc1cccc(N(CC(=O)N2CCN(C)CC2)S(=O)(=O)c2ccc(C)cc2)c1	Pf growth 96h 12µM
OCC[C@@H]1C[C@H](O)[C@@H](O)[C@@]2(CCc3ccccc3O2)O1	none
CC#CC(=O)N1CCCC(Cc2cccc(OC)c2)(C(=O)OCC)C1 (configuration not stated)	Shiga toxin inh 32.5, Pf growth 48h inconclusive, Pf growth 96h 6.57µM, CHX counter 43.4
COc1cccc(CN2CCNC(=O)C2CC(=O)NCC(C)(C)N2CCOCC2)c1OC (configuration not stated)	Pf growth 96h 10.4µM
O=C(O)/C=C/c1ccc(S(=O)(=O)NCc2ccco2)cc1	Pf growth 96h inconclusive
O=[N+]([O-])c1ccc(O)c(/C=N/Nc2ccccn2)c1	Pf growth 48h 2.94µM, Pf growth 96h inconclusive, CHX counter 22.5, SARS PLpro yeast inconclusive
Cc1noc(C)c1C(=O)N1CCC(C(=O)c2ccc(F)cc2F)CC1	none
CCOC(=O)[C@]12CCCC=C1N(Cc1ccccc1)C(=O)[C@H](CC(=O)NCCc1ccccc1OC)C2	none (no result: Shiga toxin inh, Pf growth 48h, Pf growth 96h, CHX counter, SARS PLpro yeast)
CCN(CC(=O)NC(C)(C)C)C(=O)c1ccccc1SCC(=O)NC1CCCCCCC1	Pf growth 48h 10.4µM, Pf growth 96h inconclusive (no result: SARS PLpro yeast)
COc1cc2ccccc2cc1C(=O)Nc1ccc(C)cn1	Shiga toxin inh 102, CHX counter 48
COc1ccc(-c2cc(C(=O)Nc3c(C)nn(Cc4ccc(Cl)cc4)c3C)no2)cc1	Pf growth 96h inconclusive (no result: Pf growth 48h)
O=C(NC1CCCCCC1)c1cccc(COCC(F)(F)F)c1	Shiga toxin inh active, CHX counter 22.0
Cn1nc(C(=O)NCCCN2CCCCC2)c2c1-c1ccccc1S(=O)(=O)C2	none
Cc1ccc([N+](=O)[O-])cc1	none (no result: Shiga toxin inh, CHX counter)
COc1ccc(C(=O)C2CCCN(C(=O)c3ccc(F)cc3)C2)cc1OC (configuration not stated)	none
Cc1ccc(/C=C/S(=O)(=O)NCCC(=O)NCc2ccc(F)cc2)cc1	Pf growth 48h inconclusive (no result: Shiga toxin inh, CHX counter)
CCOC(=O)C1(Cc2cccc(OC)c2)CCCN(S(=O)(=O)CC)C1 (configuration not stated)	Pf growth 96h inconclusive
CC12CC(O)C3C(CCC4=CC(=O)CCC43C)C1CCC2=CCO (configuration not stated)	none (no result: Shiga toxin inh, Pf growth 48h, Pf growth 96h, CHX counter, SARS PLpro yeast)
COCCN(C(=O)CCc1ccccc1OC)c1nnc(-c2cccnc2)s1	Pf growth 48h inconclusive, Pf growth 96h inconclusive
CCOC(=O)[C@]12CCCC=C1N(CCC1=CCCCC1)C(=O)[C@H](CC(=O)NCC1CCCCC1)C2	none (no result: Shiga toxin inh, Pf growth 48h, Pf growth 96h, CHX counter, SARS PLpro yeast)
Cc1ccc(/C=C/C(=O)N2CCN(S(=O)(=O)c3c(C)c(C)cc(C)c3C)CC2)o1	Pf growth 48h 7.4µM, Pf growth 96h inconclusive
Cc1cc(C)cc(NC(=O)c2cc(C)nc3ccccc23)c1	Pf growth 48h inconclusive, Pf growth 96h 12µM
CCn1cc(CN2CCc3c([nH]c4ccccc34)C2c2cccc(OC)c2OC)c(C)n1 (configuration not stated)	Pf growth 48h 11.7µM
CNc1nc(-c2ccc3c(c2)CCN3C(=O)c2ccccc2F)c(C)s1	Shiga toxin inh 61, Pf growth 48h inconclusive, Pf growth 96h inconclusive, CHX counter 18
Nc1ccccc1C=C1Cc2ccccc2C1=O	none (no result: Shiga toxin inh, Pf growth 48h, Pf growth 96h, CHX counter, SARS PLpro yeast)
COc1ccc(C2=Nn3c(nnc3-c3ccc(OC)cc3OC)SC2)cc1	none (no result: Pf growth 48h, AMA1-RON2 inh, Pf growth 96h, SARS PLpro yeast)
Nc1nc(NCCO)nc(NC2CCCCC2)c1[N+](=O)[O-]	Pf growth 96h 5.2µM (no result: Pf growth 48h)
Cn1c(COc2ccccc2)nnc1SCC(=O)Nc1ccc(N2CCOCC2)c(Cl)c1	Pf growth 48h inconclusive, Pf growth 96h 4.15µM
CN1/C(=C\C(=O)c2ccccc2Cl)c2ccccc2CC1(C)C	Pf growth 48h inconclusive, AMA1-RON2 inh inconclusive
CCOc1cc(C=O)cc(N=Nc2cccc([N+](=O)[O-])c2)c1O	Pf growth 96h inconclusive
Nc1nnc(SCC(=O)NC2CCCCC2)n1-c1ccccc1	Pf growth 96h 8.28µM
COc1ccc(CC(=O)Nc2nc(-c3cccc([N+](=O)[O-])c3)cs2)cc1	none
COC(=O)c1c(-c2c(Cl)cccc2Cl)noc1NC(=O)NN1CCCCC1	Pf growth 48h 0.33µM, Pf growth 96h 0.26µM
O=C(Nc1ccccc1N1CCCCC1)C1CCN(C(=O)c2ccc(Cl)cc2)CC1	Pf growth 48h inconclusive (no result: Shiga toxin inh, CHX counter)
CCOCCOC(=O)c1[nH]c2c(c1C)C(=O)CC(c1ccc(OC)c(OC)c1)C2 (configuration not stated)	Pf growth 48h inconclusive, Pf growth 96h 1.5µM
COCC1CCN(Cc2nc(-c3cccs3)no2)C1 (configuration not stated)	Pf growth 96h inconclusive
CN(Cc1ccc(OC(F)F)cc1)C(=O)c1cccc(S(=O)(=O)N2CCN(Cc3ccccc3)CC2)c1	none (no result: Shiga toxin inh, Pf growth 48h, Pf growth 96h, CHX counter, SARS PLpro yeast)
CCOc1ccc(NC(C)c2cc(Cl)ccc2O)cc1 (configuration not stated)	none
Cc1ccc2c(CC(=O)Nc3nc(C)cs3)coc2c1	CHX counter 20.4
Cc1ccc(S(=O)(=O)N2CCN(C(=O)c3c(-c4ccccc4)noc3C)CC2)c(C)c1	Pf growth 96h inconclusive
CCn1c(COc2ccccc2C(N)=O)nc2ccccc21	none (no result: Pf growth 96h)
COc1ccc(Cc2noc(CN3CCCC(OCc4ccccn4)C3)n2)cc1OC (configuration not stated)	Pf growth 48h inconclusive, Pf growth 96h 13µM
Cc1ccc(Oc2c(C)nc(-c3ccccc3)[nH]c2=O)cc1	Pf growth 48h 1µM, Pf growth 96h 1.7µM
CCO[C@H]1OC(C(=O)NCc2nc3ccccc3[nH]2)=C[C@@H](c2ccccc2)[C@@H]1CCCO	none
O=C1C(Cc2c[nH]c3ccccc23)NC(=S)N1C1CCCCC1 (configuration not stated)	none
